Measured values reported in PubChem BioAssay AID977606 (Broad Institute, 2014).
The whole screen tested about 1,500 compounds, of which about 430 (29%) were called active. Not all results are given here. Results with a measured potency or affinity are listed apart. A number with no mark means an inactive call. The rule behind the calls is not given here.

Assay: insulin secretion activators without glucose, dose response, counter-screen for glucose-dependent insulin secretion activators, cell-based, INS-1E, Gaussia luciferase, luminescence, cherry-pick (AID 977606);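 note: 0% = median of neutral control wells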
Conditions: INS-1E Gaussia luciferase insulin secretion, no glucose, 100% = twice neutral-control luminescence; series mostly up to 35 µM; activation: at the top concentration

| Structure (SMILES) | activation [%] |
| --- | --- |
| Cc1cc(C)n2ncc(-c3cccc(Br)c3)c2n1 | -14.8 |
| CCN(CC)C(=O)Cn1c(=O)oc2ccccc21 | -22.1 |
| COC(=O)N1CCCCC1c1cc(C(=O)NCc2ccc(Cl)c(Cl)c2)no1 (stereo not drawn) | -5.55 |
| c1ccc2c(N3CCCCC3)nc(N3CCCC3)nc2c1 | -5.3 |
| CCOC(=O)c1nc(-c2ccccc2)oc1N(C)C | -3.63 |
| CCOC(=O)c1sc2nc(C)[nH]c(=O)c2c1C | -1.02 |
| COc1ccc(Cc2nnc(-c3ccccc3)o2)cc1 | -14.9 |
| CCCc1nc2n[nH]c(N)c2c2c1COC(C)(C)C2 | 7.71 |
| O=C(COc1nncc2ccccc12)NCC(F)(F)F | -2.23 |
| O=C(c1cccc(F)c1)N1CCCc2ccccc21 | 0.696 |
| CCOc1ccc(CCNC(=O)COc2cccc(-n3cnnn3)c2)cc1OCC | -5.23 |
| COCc1ccc(C(=O)NC2CCSc3ccccc32)cc1 (stereo not drawn) | 2.17 |
| COc1ccc(-c2ccc(=O)n(CC(=O)NC3CCc4ccccc43)n2)cc1OC (stereo not drawn) | -12.5 |
| CCOc1ccc(C(=O)NCC(=O)OCCN2C(=O)c3ccccc3C2=O)cc1OCC | -13.5 |
| CCOc1ncccc1C(=O)Nc1ncc(C)s1 | 1.46 |
| Cc1cc(NCc2ccccn2)nc2ccccc12 | 1.81 |
| O=C(O)CCCC(=O)N1CCN(c2nc(-c3ccccc3)c3ccccc3n2)CC1 | 3.53 |
| C/C=C1\COC(C(=O)NCc2ccccc2)(C(F)(F)F)C=C1C=C1CCCCC1 (stereo not drawn) | 15.7 |
| CC1=NS(=O)(=O)NC(C)(C)C1 | 2.88 |
| COc1ccc(C2=Nn3c(nnc3-c3ccccc3OC)SC2)cc1OC1CCOC1 (stereo not drawn) | -8.39 |
| Cc1ccc2nc(N/N=C/c3ccccc3C#N)nc(-c3ccccc3)c2c1 | 16.9 |
| Cc1ccc2nc(Cl)nc(-c3ccccc3)c2c1 | 11.6 |
| CCOc1ccc(CCNC(=O)CCNC(=O)c2ccco2)cc1OCC | 4.42 |
| COc1ccc(CCNC(=O)CCc2ccccc2O)cc1OC | -18.4 |
| COc1ccc(CCNC(=O)CCc2ccccc2)cc1OC | -95.1 |

| Structure (SMILES) | activation [%] |
| --- | --- |
| N=c1n(CCN2CCCCC2)c2ccccc2n1CC(O)COc1ccccc1 (stereo not drawn) | -7.71 |
| Clc1cc(NC2CCCCC2)ncn1 | 2.37 |
| COc1cccc(-c2cc(C(F)(F)F)nc(-n3cncn3)n2)c1 | -12 |
| CN(C)S(=O)(=O)c1cccc(-c2csc(N/N=C/c3ccco3)n2)c1 | 0.741 |
| Cc1cc(=O)n(Cc2ccccc2)c2ccccc12 | -7.73 |
| COc1ccc(CNC(=O)CCn2c(=O)oc3ccccc32)c(OC)c1 | -4.5 |
| CC1(c2ccc(OC(F)F)cc2)NC(=O)N(CC(=O)Nc2cccc(S(N)(=O)=O)c2)C1=O (stereo not drawn) | -10.9 |
| CCCn1nc(C(=O)NC2CCCC2)c2ccccc2c1=O | 1.18 |
| O=c1[nH]nc(-c2ccccc2)c2ccccc12 | -13.1 |
| COc1ccc(CCN(C)C(=O)COc2cccc(-n3cnnn3)c2)cc1OC | -9.14 |
| CNc1nc(OCC#N)nc(N2CCCCC2)n1 | -15.6 |
| Cc1ccc(-n2nnnc2SCc2ccc(C(=O)O)cc2)cc1C | -8.95 |
| C=CCNC(=S)Nc1ccc2cn[nH]c2c1 | -19.4 |
| O=S(=O)(N1CCOCC1)n1c(Cc2ccccc2)nc2ccccc21 | -11.3 |
| CCN(CC(=O)Nc1ccccc1OC)C(=O)C1CCCC1 | -7.13 |
| O=C(Nc1ccc(F)cc1)N1CCCCN2[C@@H](CO)[C@@H](c3ccc(C#Cc4ccccc4)cc3)[C@@H]2C1 | 6.08 |
| COc1ccc(C2=Nn3c(nnc3-c3ccccc3OC)SC2)cc1OCC1CC1 | -21.9 |
| COc1ccc(C2=NN(C(=O)CCCC(=O)O)C(c3cccs3)C2)cc1OC (stereo not drawn) | -4.08 |
| O=c1[nH]nc(-c2cccs2)c2ccccc12 | -1.69 |
| CCCc1cc(=O)n2[nH]c(C)c(-c3ccc(Cl)cc3)c2n1 | -8.12 |
| CCN1CCN(c2ccc(S(=O)(=O)N3CCCCC3)cc2NC(=O)c2cc3ccccc3o2)CC1 | -13.4 |
| COc1ccc(NC(=O)c2csc(C)c2)cc1OC | -17 |
| CCNC(=O)C1(C)CCCN1C(=O)c1cc(OC)c(OC)c(OC)c1 (stereo not drawn) | 11.6 |
| COc1ccc(Nc2c3c(nc4ccccc24)CCC3)cc1 | 13.9 |
| COc1ccc(/C=N/NC(=O)CN(C2=NS(=O)(=O)c3ccccc32)c2ccccc2)cc1OC | -21.8 |

| Structure (SMILES) | activation [%] |
| --- | --- |
| O=C(O)COc1ccccc1-c1ccccc1 | -3.67 |
| CCN(c1ccccc1)c1nc(Cl)nc2c1cnn2C | 9.73 |
| COCCNC(=O)c1cc2c(c(-c3cccc(C#Cc4ccc(OC)c(OC)c4)c3)n1)[C@H](CCO)N(S(=O)C(C)(C)C)C2 (stereo partly drawn) | 4.47 |
| COc1ccc(C(=O)C2CCCN(C(=O)c3n[nH]c4c3CCCC4)C2)cc1OC (stereo not drawn) | 3.75 |
| Cn1c(=O)[nH]c(=O)c2c1nc(N1CCCCC1)n2C/C=N/Nc1ccc(C(=O)O)cc1 | 17.4 |
| Cc1cc(-c2ccc(S(=O)(=O)N3CCN(C)CC3)s2)on1 | 38.2 |
| Cc1cccc(C)c1NC(=O)NC1CCc2ccccc21 (stereo not drawn) | -13.9 |
| COC(=O)c1ccc(C)c(-n2c(=O)n(Cc3ccccc3)c(=O)c3[nH]cnc32)c1 | 1.73 |
| COC(=O)c1scc(C)c1NC(=O)CC1NCCNC1=O (stereo not drawn) | -6.37 |
| O=C(c1ccccc1)c1ccc2ccccc2n1 | 4.53 |
| COc1ccc(CCNC(=O)NS(=O)(=O)c2ccc(C)cc2)cc1OC | -1.79 |
| COc1cc2c(cc1OC)C(CSc1ccccc1C(=O)O)=NC(C)(C)C2 | -14.8 |
| Cc1cccc2[nH]c3c(N4CC=C(c5ccc(F)cc5)CC4)ncnc3c12 | 1.04 |
| COc1cc(C)c(C)cc1S(=O)(=O)N1CCCCC1c1cccnc1 (stereo not drawn) | 5.28 |
| C[C@@H]1CC2=C(C(=O)OC(C)(C)O2)[C@H](c2ccc(F)cc2)O1 | 2.99 |
| CCCCn1c(=O)n(C)c(=O)c2c3c(sc21)COC(C)(C)C3 | 19.6 |
| COc1ccc(-c2cc(C(=O)N3CCCCCC3)no2)cc1OC | -8.04 |
| CCOC(=O)c1csc(-c2ccc(OC)c(OC)c2)n1 | 12.5 |
| C[C@@H]1CN([C@H](C)CO)C(=O)CCCn2cc(nn2)CO[C@H]1CN(C)S(=O)(=O)c1cccs1 | 1.6 |
| CCOc1ccc(-c2noc(CCC(=O)NC)n2)cc1OCC | -9.04 |
| CCOc1cc(C(=O)N(C)CC(=O)Nc2cccc3ccccc23)ccc1OC | -4.18 |
| COc1cc2c(cc1OC)-c1cc(Nc3ccccc3C)nc(=O)n1CC2 | 18.6 |
| CCOc1ccc(CCNC(=O)COC(=O)c2ccc(C)s2)cc1OCC | 11.7 |
